Test systems include DU-145 prostate; K-562 leukemia; MALME-3M melanoma; MDA-MB-231 breast; SF-268 CNS; SF-295 CNS; SF-539 CNS; UACC-257 melanoma.
Holding throughout (experiment): NCI-60 one-dose screen, 48 h (100 = growth as untreated, 0 = no growth, -100 = all killed)
Holding throughout (conditions): 10 µM unless noted

This is part of a sample that, as a whole, favours compounds with a hit. Of some 83,000 tested, about 20% had one in any assay.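 48-hour exposure, single concentration, 96-well plates; percent growth endpoint where 0 means no net growth. Active: below 10.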 Values without a mark were called inactive. Active and inactive are the calls of the source.

Turning to `NC(N)=Nc1ccc(Oc2cccc(NC(N)=Nc3ccc(Br)cc3)c2)cn1`, the growth with DU-145 prostate is 80.4%; in the test with K-562 leukemia it was 52.4%; with MALME-3M melanoma, 69.8%; in the test with MDA-MB-231 breast, 76.8%; in the test with SF-268 CNS it was 28.2%; in the test with SF-295 CNS, 44.4%. For the same molecule, the growth was 48.7% in the test on SF-539 CNS and 77.9% in the test on UACC-257 melanoma.

Consider `O=C(CSc1nc2ccccc2c(=O)n1-c1ccc(Cl)cc1)N/N=C/c1ccc(N2CCCCC2)cc1`, for which the growth in the test on DU-145 prostate was 29.1%; in the test with K-562 leukemia, 73.6%; in the test on MALME-3M melanoma it was 64.2%; in the test with MDA-MB-231 breast, 72%; in the test with SF-268 CNS it was 34.7%; in the test on SF-295 CNS, 76.4%. For the same molecule, the figures for the growth in the test on SF-539 CNS and with UACC-257 melanoma were 41.3% and 97.1%, respectively.

With `O=C(NNc1nc2cc(F)c(F)cc2n2c(CN3CC4CNCC4C3)ccc12)c1ncccn1` (stereo not drawn), the growth is 24% in the test with DU-145 prostate; 9.16% (active) in the test on K-562 leukemia; 10.3% in the test on MALME-3M melanoma; 38.7% with MDA-MB-231 breast; 19.7% in the test with SF-268 CNS; -14.5% (active) with SF-295 CNS. Also, the growth with SF-539 CNS was 6.72% (active); with UACC-257 melanoma, 8.25% (active).

Regarding `CCOC(=O)C(=O)/C(=C\c1ccc(Cl)cc1)C(=O)N1C(=S)NC(=O)C1CC(C)C` (stereo not drawn), the growth was 85.2% with DU-145 prostate; 102% with K-562 leukemia; 99.8% with MALME-3M melanoma; 90.8% in the test on MDA-MB-231 breast; 100% in the test with SF-268 CNS; 99.9% with SF-295 CNS. Besides, the growth in the test on SF-539 CNS was 103%; with UACC-257 melanoma it was 105%.

In the case of `Cn1ccnc1C(=O)/C=C/c1ccc(CNC(=O)c2ccc(F)cc2)cc1`, the growth in the test on DU-145 prostate is 13.2%; in the test with K-562 leukemia, 11.3%; with MALME-3M melanoma, 84%; with MDA-MB-231 breast, 11%; in the test on SF-268 CNS, 9.43% (active); with SF-295 CNS, 49.1%. Moreover, the growth with SF-539 CNS was -20% (active); with UACC-257 melanoma it was 80.6%.

As to `CCN(CC)c1ccc2c(c1)Oc1nc(N)c(C#N)c(N)c1C2Sc1ccc(F)cc1` (stereo not drawn), the growth is -94.2% (active) in the test on DU-145 prostate; 2.27% (active) in the test with K-562 leukemia; -45.6% (active) in the test on MALME-3M melanoma; -86% (active) in the test on MDA-MB-231 breast; -44.7% (active) with SF-268 CNS; -91.4% (active) in the test on SF-295 CNS. Also, the values for the growth in the test with SF-539 CNS and in the test with UACC-257 melanoma were -96.1% (active) and -16.9% (active), respectively.

Regarding `COc1ccc2c(c1)c(CC(=O)[Se]CCC#N)c(C)n2C(=O)c1ccc(Cl)cc1`, the growth with DU-145 prostate was 6.8% (active); in the test on K-562 leukemia it was 21.2%; with MALME-3M melanoma, -68.3% (active); in the test with MDA-MB-231 breast, -13.8% (active); with SF-268 CNS, -30.7% (active); with SF-295 CNS, -82.9% (active). Besides, the values for the growth in the test on SF-539 CNS and in the test on UACC-257 melanoma were -63.9% (active) and 6.66% (active), respectively.

Regarding `CCOc1ccc(NC2=C(Cl)C(=O)c3nc(C)ccc3C2=O)cc1`, the growth in the test with DU-145 prostate was -92.7% (active); with K-562 leukemia, -4.17% (active); in the test on MALME-3M melanoma, -90.6% (active); with MDA-MB-231 breast, -71.7% (active); with SF-268 CNS, 32.3%; with SF-295 CNS it was 51%. Besides, the growth was -58.8% (active) in the test on SF-539 CNS and -89.2% (active) with UACC-257 melanoma.

Turning to `CN1CCN(c2ccc(/C=N/Nc3nc4ccccc4c(=O)n3-c3ccccc3)cc2)CC1`, the growth was 109% in the test on DU-145 prostate; 103% in the test with K-562 leukemia; 102% with MALME-3M melanoma; 105% with MDA-MB-231 breast; 90.7% in the test with SF-268 CNS; 101% with SF-295 CNS. Moreover, the growth with SF-539 CNS is 101%; in the test on UACC-257 melanoma, 114%.

As to `COc1c(N2CC3CCCNC3C2)c(F)cc2c(=O)c(C(=O)N/N=C/c3c[nH]c4ccccc34)cn(C3CC3)c12` (stereo not drawn), the growth with DU-145 prostate is 104%; in the test on K-562 leukemia, 3.26% (active); in the test with MALME-3M melanoma, 118%; in the test with MDA-MB-231 breast it was 95.3%; in the test with SF-268 CNS it was 91.9%; with SF-295 CNS it was 110%. The growth with SF-539 CNS is 88.2%; with UACC-257 melanoma, 121%.

On to `CCCCCc1ccc(S(=O)(=O)Nc2cccc(-c3csc(NC(=O)CCCCCN4CCN(CCO)CC4)n3)c2)cc1`, for which the growth is 83% in the test on DU-145 prostate; -21.3% (active) with K-562 leukemia; 29.8% with MALME-3M melanoma; 75.7% in the test on MDA-MB-231 breast; 83.2% in the test on SF-268 CNS; 91.5% with SF-295 CNS. Further, the growth in the test on SF-539 CNS is 67.3%; in the test on UACC-257 melanoma, 86.7%.

Regarding `CCCCCc1ccc(S(=O)(=O)Nc2cccc(-c3csc(NCCN4CCN(C)CC4)n3)c2)cc1`, the growth in the test with DU-145 prostate was 74.3%; in the test with K-562 leukemia it was 0.356% (active); in the test on MALME-3M melanoma it was -36.7% (active); in the test with MDA-MB-231 breast, 64.3%; in the test with SF-268 CNS it was 80.9%; in the test on SF-295 CNS it was 107%. For the same molecule, the growth in the test on SF-539 CNS was 76.4%; with UACC-257 melanoma it was 38.1%.

With `CS(=O)(=O)Nc1cc(-c2ccc3ncc(C#N)c(NCc4ccccc4F)c3c2)cnc1Cl`, the growth is 19% with DU-145 prostate; 13.2% in the test with K-562 leukemia; -35.6% (active) in the test on MALME-3M melanoma; 5.59% (active) in the test with MDA-MB-231 breast; 7.96% (active) in the test on SF-268 CNS; -21.7% (active) in the test with SF-295 CNS. For the same molecule, the growth was -11.5% (active) with SF-539 CNS and 2.07% (active) with UACC-257 melanoma.

Take `COc1ccc([C@H]2c3[nH]c4ccccc4c3C[C@H]3C(=O)N(C4CCN(Cc5c(Cl)cccc5Cl)CC4)CC(=O)N23)c(OC)c1`: the growth in the test with DU-145 prostate is 110%; in the test with K-562 leukemia it was 92.7%; in the test with MALME-3M melanoma it was 90.6%; in the test with MDA-MB-231 breast it was 93%; in the test on SF-268 CNS it was 85.6%; with SF-295 CNS it was 106%. In addition, the growth was 101% with SF-539 CNS and 116% with UACC-257 melanoma.

As for `CCN(CC)c1ccc2c(c1)Oc1nc(N)c(C#N)c(N)c1C2Sc1ccc(C)cc1` (stereo not drawn), the growth was -95.5% (active) with DU-145 prostate; 0.301% (active) with K-562 leukemia; -92.9% (active) in the test with MALME-3M melanoma; -87.3% (active) with MDA-MB-231 breast; -52.7% (active) in the test on SF-268 CNS; -93.3% (active) in the test on SF-295 CNS. Moreover, the growth was -97.8% (active) in the test with SF-539 CNS and -74.2% (active) in the test on UACC-257 melanoma.

As for `N#Cc1cnc2ccc(-c3cnc(N)nc3)cc2c1N1CCc2cc(F)c(Cl)cc21`, the growth in the test with DU-145 prostate was 13.3%; in the test on K-562 leukemia, 12%; in the test on MALME-3M melanoma it was -11.6% (active); in the test with MDA-MB-231 breast, 14.9%; with SF-268 CNS it was 5.13% (active); in the test with SF-295 CNS, -8.96% (active). The growth in the test with SF-539 CNS is -12.5% (active); in the test with UACC-257 melanoma, 8.92% (active).

Values taken from PubChem BioAssay (NCI).
